Twelve molecules from PubChem BioAssay (NCATS) can be followed below.

Several values for one entry are separate records, joined by “and”; a condition that tells them apart may be missing. Equal entries are not always repeated. Records with an inconclusive call do not appear. Where a structure was tested more than once in an assay, its records may differ in their call. Unmarked numbers belong to inactive results. Activity calls are given as the source filed them. The call rests on the fitted dose curve; in most records, active means well fitted curve in the direction sought with a large enough effect; inconclusive means small, poorly fitted or top-dose-only effect, or another doubt; inactive means no such curve, though single readings can be large; an effect the other way counts as inactive or inconclusive.

For experiment [1], the system named is CRL-7250. The experiment is described as follows: Cytotoxic Profiling of Annotated Libraries Using Quantitative High-Throughput Screening (AID 1296008). Further: nearly all actives have a fitted effect of over 60% in size. On max response: on the % scale 0 is the no-effect control and ±100 the full control effect. The conditions noted are these: Five cell lines viability, CellTiter-Glo ATP luminescence, 48-72 h; max response: active compounds read low. The essentials: (§1)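 Compounds were pin-transferred onto cells and incubated 48 or 72 hr at 37 degree Celsius, 95% humidity. CellTiter-Glo was added, plates sat 10 min at room temperature, then ATP-coupled luminescence was imaged as the viability read-out.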
A general note: ATP-based viability assays read luminescence as a measure of living cells.

Experiment [2] has as its system HEK293. The experiment is described as above. The conditions noted are these: Five cell lines viability, CellTiter-Glo ATP luminescence, 48-72 h; max response: active compounds read low. Put shortly: as §1
In experiment [3] the test system is HaCat. Described as above. The conditions noted are these: Five cell lines viability, CellTiter-Glo ATP luminescence, 48-72 h; max response: active compounds read low. Put shortly: as §1
For experiment [4], the system named is KB-3-1. Described as above. To be noted: Five cell lines viability, CellTiter-Glo ATP luminescence, 48-72 h; max response: active compounds read low. The essentials: as §1
Experiment [5] relates to NIH3T3. The experiment is described as above. To be noted: Five cell lines viability, CellTiter-Glo ATP luminescence, 48-72 h; max response: active compounds read low. The essentials: as §1
Experiment [6] has as its system HACAT. Nature of the experiment: qHTS assay to identify novel small-molecules to repurpose for Merkel cell carcinoma treatment (AID 1296009). Further: nearly all actives have a fitted effect of over 60% in size. The conditions noted are these: MCC and control cell lines, CellTiter-Glo viability, 72 h; at 44.8 µM (top of the series) unless noted. Put shortly:
(§2)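 qHTS format: cells treated with library compounds in DMSO across 8 (NPC) or 11 (MIPE) concentrations. Readout after 72 hr at 37 degree celsius was CellTiter-Glo luminescence.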

Experiment [7] has as its system MCC-26. Described as above. The conditions noted are these: MCC and control cell lines, CellTiter-Glo viability, 72 h; series mostly up to 46 µM. Put shortly:
as §2

The test system of experiment [8] is MKL-1. The experiment is described as above. To be noted: MCC and control cell lines, CellTiter-Glo viability, 72 h; series mostly up to 46 µM. Put shortly: as §2
Experiment [9] relates to UISO. The description is as above. The conditions noted are these: MCC and control cell lines, CellTiter-Glo viability, 72 h; series mostly up to 46 µM. Put shortly:
as §2

Experiment [10] relates to WaGa. The description is as above. To be noted: MCC and control cell lines, CellTiter-Glo viability, 72 h; series mostly up to 46 µM. Put shortly: as §2
Experiment [11] deals with MCC-13. The experiment is described as above. The conditions noted are these: MCC and control cell lines, CellTiter-Glo viability, 72 h; series mostly up to 46 µM. Put shortly: as §2
Experiment [12] concerns MKL-2. The experiment is described as above. To be noted: MCC and control cell lines, CellTiter-Glo viability, 72 h; series mostly up to 46 µM. The essentials: as §2
Experiment [13] has as its system W2. The experiment is described as follows: qHTS profiling for inhibitors of Plasmodium falciparum proliferation (AID 504749). Further: nearly all actives have a fitted effect of over 60% in size. To be noted: P. falciparum in erythrocytes, SYBR Green DNA, 72 h; series mostly up to 28.7 µM. Put shortly:
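Parasite proliferation within erythrocytes, 72 h exposure. Endpoint: SYBR Green I fluorescence after overnight lysis at room temperature. Controls: 0.29 uM artemisinin, DMSO.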

The test system of experiment [14] is C33A. The experiment is described as follows: Primary qHTS to identify gynecologic anti-cancer compounds using libraries of approved drugs and bioactive compounds (AID 1345084). Further: nearly all actives have a fitted effect of over 55% in size. The conditions noted are these: Gynecologic cancer cell panel viability, ATPlite luminescence, 48 h; series mostly up to 57.5 µM. Put shortly: (§3)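 Five-point cytotoxicity, 48 h drug exposure at 37 C, 5% CO2, on cells seeded 16 h beforehand. ATP content read by ATPlite luminescence.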
(In general: qHTS replaces the single test concentration by a dilution series.)

Experiment [15] deals with CAOV3. The experiment is described as above. The conditions noted are these: Gynecologic cancer cell panel viability, ATPlite luminescence, 48 h; series mostly up to 57.5 µM. The essentials: as §3
Experiment [16] concerns CASKI. The description is as above. To be noted: Gynecologic cancer cell panel viability, ATPlite luminescence, 48 h; series mostly up to 57.5 µM. The essentials:
as §3

The subject of experiment [17] is Es-2. The experiment is described as above. To be noted: Gynecologic cancer cell panel viability, ATPlite luminescence, 48 h; series mostly up to 57.5 µM. Put shortly: as §3
For experiment [18], the system named is HeLa. Described as above. The conditions noted are these: Gynecologic cancer cell panel viability, ATPlite luminescence, 48 h; series mostly up to 57.5 µM. The essentials:
as §3

For experiment [19], the system named is NIH3T3. Nature of the experiment: qHTS assay to identify novel small-molecules to repurpose for Merkel cell carcinoma treatment (AID 1296009). Further: nearly all actives have a fitted effect of over 60% in size. To be noted: MCC and control cell lines, CellTiter-Glo viability, 72 h; at 44.8 µM (top of the series) unless noted. Put shortly:
as §2

Experiment [20] concerns HEK293T. The experiment is described as above. To be noted: MCC and control cell lines, CellTiter-Glo viability, 72 h; at 44.8 µM (top of the series) unless noted. The essentials:
as §2
Potency means the concentration at half of the fitted maximal effect.

As to `CCCCS(=N)(=O)CCC(N)C(=O)O` (stereo not drawn), the max response in experiment [1] was -8.66%; in [2], -11.7%; in experiment [4] it was -5.13%; in [5], -0.0148%. Further, the molecule was called inactive in [3] and in [6]. Also, the Potency entry in experiment [7], in experiment [8], in experiment [9] and in experiment [10] was “inactive” throughout.
With `CCN1CCCC1CNC(=O)c1cc(S(N)(=O)=O)ccc1OC` (stereo not drawn), the molecule was classed as inactive in experiment [1] and in experiment [4]. Further, the max response in [2] is -9.26%; in [3], 2.07%; in [5], -4.16%. Moreover, the Potency entry in experiment [11], in [7], in experiment [8], in experiment [12], in [9] and in experiment [10] was “inactive” in each case.
For `Nc1nc(N)nc(-c2cc(Cl)ccc2Cl)n1`, the Potency result in experiment [13], in experiment [11], in experiment [7], in experiment [8], in [12] and in experiment [9] was “inactive” throughout. In addition, the Potency entry in experiment [10], in [14], in [15], in [16], in [17] and in [18] was “inactive” in each case. Moreover, the max response in [1] is -4.29% and -4.54%; in experiment [2], -8.28% and -2.53%; in experiment [3] it was -21.1% and 4.26%; in experiment [4], -7.71%; in experiment [5] it was -1.04% and -13.6%.
For `O=C(NCC1CN(c2ccc(N3CCOCC3=O)cc2)C(=O)O1)c1ccc(Cl)s1` (stereo not drawn), the call in [1], in experiment [3], in experiment [5], in [6] and in experiment [19] was inactive. The results for the max response in [4] and in experiment [5] were -19.6% and 3.35%, respectively. Besides, the Potency result in experiment [11], in experiment [8], in experiment [12], in experiment [9], in experiment [10] and in [14] was “inactive” each time. The Potency result in experiment [15], in experiment [16], in experiment [17] and in experiment [18] was “inactive” in each case.
Regarding `CCn1cc(C(=O)O)c(=O)c2cc(F)c(N3CCNCC3)cc21`, the Potency in [13] was 2.56 µM (active). In addition, the max response was -1.25% and -6.48% in experiment [1]; -20% in experiment [3]; -20.2% and -20.3% in [4]; -0.113% and -7.16% in experiment [5]. The molecule was classed as inactive in experiment [3], in experiment [4] and in experiment [6]. Also, the Potency entry in [11], in [7], in experiment [8], in experiment [12], in experiment [9] and in experiment [10] was “inactive” in each case. Moreover, the Potency result in experiment [15], in experiment [16] and in experiment [17] was “inactive” each time.
For the molecule `Nc1nc(=S)c2[nH]cnc2[nH]1`, the Potency is 18.8 µM (active) in experiment [1]; 3.76 µM (active) and 9.35 µM (active) in experiment [2]; 1.5 µM (active) and 4.69 µM (active) in experiment [3]; 5.17 µM (active) and 3.66 µM (active) and 1.32 µM (active) in [4]; 841 nM (active) and 3.32 µM (active) in [5]; 4.22 µM (active) in experiment [11]. Moreover, the Potency was 2.37 µM (active) and 23.5 µM (active) in [8]; 7.5 µM (active) in experiment [12]; 1.33 µM (active) in experiment [9]; 3.35 µM (active) and 10.5 µM (active) in experiment [10]; 3.55 µM (active) in [16]; 7.08 µM (active) in [17]. In experiment [18], the Potency was 1.41 µM (active).
Regarding `O=C(O)C1CCCN(CCC=C(c2ccccc2)c2ccccc2)C1` (stereo not drawn), in experiment [1], the result was inactive. In addition, the max response in [2] is 3.73%; in [3], -1.89%; in [4] it was 5.05%; in [5], 3.07%. In addition, the Potency entry in experiment [11], in experiment [8], in experiment [12], in experiment [9] and in experiment [10] was “inactive” throughout.
With `CCN[C@H]1C[C@H](C)S(=O)(=O)c2sc(S(N)(=O)=O)cc21`, the max response in experiment [1] is -1.48% and 1.03%; in [3], -6.44%; in experiment [4], 1.27% and -0.756%; in [5] it was 0.236% and 2.34%. Besides, the molecule was classed as inactive in experiment [3], in experiment [6] and in [20]. For the same molecule, the Potency result in [11], in experiment [7], in [8], in experiment [12], in experiment [9] and in experiment [10] was “inactive” throughout. The Potency result in experiment [14], in experiment [16], in [17] and in experiment [18] was “inactive” throughout.
Consider `CCCCOc1ccc(CC(=O)NO)cc1`, for which the Potency is 0.572 µM (active) in [13], 23.7 µM (active) in experiment [5] and 16.8 µM (active) in [9]. The max response in experiment [1] was -23.3%; in [2], -50.4%; in experiment [4], -6.89%; in experiment [5], -7.85%. For the same molecule, in [4], the call was inactive. For the same molecule, the Potency entry in experiment [11], in experiment [7], in experiment [15], in [16] and in [18] was “inactive” throughout.
Take `COc1cc2ncnc(Nc3cccc(Cl)c3)c2cc1OC`: the Potency in experiment [1] was 0.187 µM (active); in [2] it was 372 nM (active); in experiment [3], 16.6 nM (active) and 1.46 µM (active); in [4], 16.6 µM (active); in experiment [5], 2.09 µM (active). The max response in experiment [5] was -25%. Besides, the Potency result in experiment [11], in [7], in experiment [8], in experiment [12], in experiment [14] and in experiment [16] was “inactive” throughout. Further, the Potency result in [17] and in [18] was “inactive” throughout.
For the molecule `CC(C)NCC(O)c1ccc(NS(C)(=O)=O)cc1` (stereo not drawn), the Potency result in experiment [13], in experiment [11], in experiment [7], in experiment [8], in experiment [12] and in experiment [9] was “inactive” throughout. The Potency entry in experiment [10] is “inactive”. Further, the outcome in experiment [1], in experiment [3] and in experiment [6] was inactive. Further, the max response is 0.785% in [2]; 2.03% and 6.79% in experiment [4]; 4.22% in [5].
With `CCOC(=O)c1ccc(C#Cc2ccc3c(c2)C(C)(C)CCS3)nc1`, the max response is -0.581% and -12.4% in experiment [1]; 5.71% and 0.466% in experiment [4]; -3.55% in [5]. Further, the molecule was classed as inactive in experiment [3], in experiment [5], in experiment [6] and in experiment [19]. The Potency entry in experiment [11], in experiment [8], in experiment [9], in [10], in experiment [14] and in experiment [15] was “inactive” in each case. Moreover, the Potency result in experiment [16], in experiment [17] and in experiment [18] was “inactive” throughout.
